About 40 (0.01%) of roughly 330,000 compounds were called active. Where a call stands in place of a potency, no number is given. The sample holds actives, similar compounds and a random draw of the others, so the mix is not that of the screen. Values without a mark were called inactive. Calls come from the whole dose curve; as a rule, active = well fitted inhibition curve with a large enough effect; inconclusive = small, poorly fitted or top-dose-only effect, or effect the other way; inactive = flat fitted curve, though single readings scatter.
The molecules below were run against Ubiquitin carboxyl-terminal hydrolase 2 (Homo sapiens) (UniProt O75604) (assay: qHTS Assay for Inhibitors of Ubiquitin-specific Protease USP2a Using CHOP2 as the Reporter). Details: USP2 core, Ub-CHOP2 coupled fluorogenic reporter, 485/531; series mostly up to 38.3 µM.
Sequence of Ubiquitin carboxyl-terminal hydrolase 2 (Homo sapiens) (O75604 whole entry, looked up): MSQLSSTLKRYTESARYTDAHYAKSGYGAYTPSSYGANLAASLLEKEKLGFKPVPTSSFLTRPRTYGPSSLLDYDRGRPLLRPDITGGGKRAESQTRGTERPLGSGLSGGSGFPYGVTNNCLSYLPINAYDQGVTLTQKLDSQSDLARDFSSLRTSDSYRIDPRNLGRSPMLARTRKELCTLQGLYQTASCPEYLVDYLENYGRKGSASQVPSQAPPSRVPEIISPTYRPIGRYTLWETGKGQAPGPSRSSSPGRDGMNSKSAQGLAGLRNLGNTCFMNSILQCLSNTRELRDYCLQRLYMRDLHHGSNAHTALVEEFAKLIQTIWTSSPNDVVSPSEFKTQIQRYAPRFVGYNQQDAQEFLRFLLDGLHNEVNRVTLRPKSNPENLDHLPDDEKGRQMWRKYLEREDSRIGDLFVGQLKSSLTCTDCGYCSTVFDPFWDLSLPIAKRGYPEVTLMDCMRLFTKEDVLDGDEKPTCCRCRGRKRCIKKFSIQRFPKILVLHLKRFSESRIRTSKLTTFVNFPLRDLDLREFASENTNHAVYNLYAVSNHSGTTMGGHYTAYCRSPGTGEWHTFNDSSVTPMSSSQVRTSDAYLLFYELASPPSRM
Excerpt: NIH Molecular Libraries Screening Centers Network [MLSCN] NIH Chemical Genomics Center [NCGC] MLSCN Grant: XO1-MH079852-01 PI Name: Nicholson, Ben. Progenra Inc, Malvern, PA NCGC Assay Overview: Homeostasis of cellular proteins is maintained through a combination of synthesis and degradation. The pathway that accounts for the majority of protein degradation is the ubiquitin-proteasomal pathway. Ubiquitin (Ub) is highly conserved in all cells and the generation of a multi-Ub chain typically targets proteins for degradation by the proteasome. However, ubiquitination is highly reversible and dynamic. Deubiquitination, the reverse process, is catalyzed through the action of enzymes referred to as isopeptidases or deubiquitinating enzymes (DUBs). This group of enzymes is collectively responsible for maintaining adequate pools of free ubiquitin and regulating the ubiquitination status of cellular proteins. The class of DUBs referred to as the ubiquitin-specific proteases (USP) family functions endoproteolytically to cleave Ub chains from a wide range of protein substrates. USP2a deubiquitinates fatty acid synthase (FASN) which has recently been identified as an emerging oncology target. To identify inhibitors of USP2a a cell-free assay was employed. […] The reporter enzyme chosen is an enterokinase called CHOP2, which is activated when the Ub is cleaved by USP2. The free and now activated reporter can subsequently act on its reporter substrate. Thus, this coupled assay gives a fluorescent read-out at excitation/emission wavelengths of 485/531. The assay was developed by Progenra, Inc. and has been licensed for sale by LifeSensors, Inc. as Ub-CHOP2-Reporter-Kit (#PR1101).
NCGC Assay Protocol Summary: The assay buffer, prepared fresh at the day of the assay, contains 20mM Tris-HCl pH 8.0, 2mM CaCl2, 2mM beta-Mercaptoethanol, 0.05% CHAPS. 3ul of 20nM (10nM final) USP2 core, which is stored on ice, is dispensed into a medium-binding black solid Kalypsys 1,536 well plate using the Kalypsys dispenser. The assay plate is then pinned with 23nL compound with the Kalypsys pintool in columns 5-48. The controls are pinned as follows: column 1 two-fold dilutions of 2M NEM in duplicate; column 2 2M NEM (final concentration 38.2mM); column 3&4 DMSO. The assay plate is incubated at RT for 30min. Subsequently, 1.5uL of 100nM (25nM final) Ub-CHOP2 and 1.5uL of 100nM (25nM final) Reporter Substrate (both stored on ice and protected from light) were dispensed into the plate using the Kalypsys dispenser. Plates were read after 60min RT incubation on a ViewLux (Perkin Elmer) plate reader using the following wavelengths Ex 485nm /Em 531nm. Data were normalized to the to AC100 inhibition (NEM). Concentration-response curves were fitted to the normalized data and the concentration-response curves were then classified based on curve quality (r2), response magnitude and degree of measured activity. The time zero reading was used to flag fluorescence artifacts. Keywords: ubiquitination, deubiquitination, proteases, profluorescent, MLSMR, MLPCN, NIH Roadmap, qHTS, NCGC
For CCOC(=O)c1c(CNCc2ccccc2F)c2sc(C)cc2n1C, the activity change, negative = inhibition was “inactive”.
With COc1cc(N/C=C2\CC(=O)NC(C)=C2C#N)cc(OC)c1OC the activity change, negative = inhibition was “inactive”.
In the case of CC(C)C1N=C2c3ccccc3N=C(SCC(=O)c3ccc(O)c(O)c3)N2C1=O (stereo not given), the activity change, negative = inhibition is reported as “inactive”.
With COCc1ccc(C(=O)NC2CC(C)(C)Cc3c2cnn3-c2ccc(C)cc2)o1 (stereo not given) the activity change, negative = inhibition was “inactive”.
In the case of Cc1ccc(CNC(=O)Cn2c(=O)c3sccc3n(Cc3cccc([N+](=O)[O-])c3)c2=O)cc1, the activity change, negative = inhibition is reported as “inactive”.
Cc1ccc(C2NC(C(=O)O)CS2)cc1 (stereo not given) was tested, and the activity change, negative = inhibition was “inactive”.
In the case of Cc1cc(N2CCN(c3ccc(F)cc3)CC2)n2ncnc2n1, the activity change, negative = inhibition is reported as “inactive”.
In the case of O=C1OC2(CCCCC2)CC2=C1C1O[C@](c3ccsc3)(Cc3ccccc31)O2, the activity change, negative = inhibition is reported as -1.62% [at 7.66 µM].
For CSC1=NCCN1C(=O)c1ccc(S(=O)(=O)N2CCOCC2)cc1, the activity change, negative = inhibition was “inactive”.
With Cc1sc(NC(=O)C2C3CCC(O3)C2C(=O)O)c(C(=O)OC(C)C)c1-c1ccc(Cl)cc1 (stereo not given) the activity change, negative = inhibition was “inactive”.
In the case of Cc1ccc(C(=O)Nc2nnc(C3=COCCO3)o2)cc1C, the activity change, negative = inhibition is reported as “inactive”.
In the case of Cc1c([N+](=O)[O-])c(N)nn1C, the activity change, negative = inhibition is reported as “inactive”.
O=C(COC(=O)c1cccc(Cl)c1)NC1CCCCCCC1 was tested, and the activity change, negative = inhibition was “inactive”.
In the case of C=CC(COCc1ccccc1)N(Cc1ccccc1)S(=O)(=O)c1ccccc1Br (stereo not given), the activity change, negative = inhibition is reported as “inactive”.
For O=C(Nc1cccc(Cl)c1)c1cncn1-c1ccc(F)cc1, the activity change, negative = inhibition was “inactive”.
In the case of C[C@@H]1C[C@@H]2O[C@H]2/C=C\C=C\C(=O)Cc2c(Cl)c(O)cc(O)c2C(=O)O1, the activity change, negative = inhibition is reported as “inactive”.
For c1ccc2c(c1)C(=NC1CCCCC1)NC2=NC1CCCCC1, the activity change, negative = inhibition was “inactive”.
With CCOc1ccc(NC(=O)c2ccc(NC(=O)COC(=O)c3ccc(NC(=O)CC#N)cc3)cc2)cc1 the Potency was 7.94 µM (active).
In the case of CCOC(=O)c1sc(NC(=O)CSc2nc3c(c(=O)n2-c2ccccc2)SCC3)c(C(=O)OCC)c1C, the activity change, negative = inhibition is reported as “inactive”.
In the case of Cc1cccc(OCC(O)CN2CCN(CCN3C(=O)c4cccc5cccc(c45)C3=O)CC2)c1C (stereo not given), the activity change, negative = inhibition is reported as “inactive”.
In the case of CCN(CC)CCN1C(=O)C(=O)/C(=C(/O)c2cnn(-c3ccccc3)c2C)C1c1cccs1 (stereo not given), the activity change, negative = inhibition is reported as “inactive”.
COc1ccc(OC)c(-n2cc3c(=O)n(C)c(=O)n(C)c3c2)c1 was tested, and the activity change, negative = inhibition was “inactive”.
With CCCN(CC(=O)NC(=O)NC1CCCCC1)CC(=O)Nc1cc(Cl)ccc1Cl the activity change, negative = inhibition was “inactive”.
With Cc1cc2c(c(=O)n1Cc1ccccc1)C1O[C@](CCCCN3C(=O)c4ccccc4C3=O)(Cc3ccccc31)O2 the activity change, negative = inhibition was -1.2% [at 7.66 µM].
CCC(C)[C@@H](C(=O)N1CCNCC1)n1cc(CCCCN)nn1 (stereo not given in full) was tested, and the activity change, negative = inhibition was “inactive”.
With Cc1cc(C(F)(F)F)c(C#N)c(SCC(=O)NC2CC2)n1 the activity change, negative = inhibition was “inactive”.
With Cc1ccc(O)c(/C=N/NC(=O)COc2ccc3c(C)cc(=O)oc3c2)c1 the activity change, negative = inhibition was “inactive”.
For Cc1cccc(NC(=O)N(Cc2cc3cc(C)cc(C)c3[nH]c2=O)CC2COCCO2)c1 (stereo not given), the activity change, negative = inhibition was “inactive”.
In the case of Cc1cc(C)c(S(=O)(=O)N2CCOCC2)cc1C, the activity change, negative = inhibition is reported as “inactive”.
With COc1cccc(CC2(CO)CCN(Cc3cnc(-c4cccc(C)c4)nc3)CC2)c1 the activity change, negative = inhibition was “inactive”.
O=C(CCl)Nc1ccc(Sc2ccc(NC(=O)CCl)cc2)cc1 was tested, and the activity change, negative = inhibition was “inactive”.
With CC(C)C(C)(C#N)NC(=O)CSc1nncn1-c1ccccc1 (stereo not given) the activity change, negative = inhibition was “inactive”.
For O=c1[nH]c(=S)[nH]c2[nH]c(=S)[nH]c12, the activity change, negative = inhibition was “inactive”.
Cc1c(C)c(C)c(S(=O)(=O)NCCc2ccccn2)c(C)c1C was tested, and the activity change, negative = inhibition was “inactive”.
Cc1ccc(C2=NN(C(=O)CSc3nc(N)cc(N)n3)C(c3ccco3)C2)cc1 (stereo not given) was tested, and the activity change, negative = inhibition was “inactive”.
With CC(C)[C@@H]1NC(=O)c2cc([N+](=O)[O-])cc(I)c2NCCC[C@@H](C(=O)NC(CC(=O)O)C(N)=O)NC(=O)[C@H](CO)NC1=O (stereo not given in full) the activity change, negative = inhibition was “inactive”.
With CCCCN=C(N)/C(C(=O)OCC)=C(\O)c1ccc(OC)cc1 the activity change, negative = inhibition was “inactive”.
Cc1ccc(NC(=O)N2CCC(O)(c3cccnc3)CC2)cc1 was tested, and the activity change, negative = inhibition was “inactive”.
With Cc1ccc(NC(=O)Cn2cnc3c(OCc4ccccc4)ncnc32)cc1C the activity change, negative = inhibition was “inactive”.
In the case of COc1cccc(-c2nnc(NC(=O)c3ccc(S(=O)(=O)N(CC(C)C)CC(C)C)cc3)o2)c1, the activity change, negative = inhibition is reported as “inactive”.
Work on COc1ccc2c3c(c(=O)oc2c1)C1O[C@](CCCCN2C(=O)c4ccccc4C2=O)(Cc2c1ccc1ccccc21)O3 yielded an activity change, negative = inhibition of 0.0315% [at 7.66 µM].
For CCN(CC)C(=O)CSC(Nc1cccc(F)c1)=C(C#N)C#N, the activity change, negative = inhibition was “inactive”.
With COc1ccc(C(=O)C2CCCN(C(=O)c3cc(C)on3)C2)cc1F (stereo not given) the activity change, negative = inhibition was “inactive”.
For Cc1ccc(S(=O)(=O)CC(=O)Nc2sc(C)c(C)c2C(N)=O)cc1, the activity change, negative = inhibition was “inactive”.
COc1ccc2nc(NC3=NCN(CC4CCCO4)CN3)nc(C)c2c1 (stereo not given) was tested, and the activity change, negative = inhibition was “inactive”.
In the case of Cc1ccc(C)c(CSc2nc(-c3ccco3)nc3c2c(=O)n(C)c(=O)n3C)c1, the activity change, negative = inhibition is reported as “inactive”.
CCOC(=O)c1c(NC(=O)CCCN2CCOCC2)sc2c1CC(C)(C)OC2 was tested, and the activity change, negative = inhibition was “inactive”.
COc1ccc(CS(=O)/C(Cl)=C(/Cl)C(=O)Nc2ccc(OC)nc2)cc1 (stereo not given) was tested, and the activity change, negative = inhibition was “inactive”.
In the case of CC(=O)C1=C(C)NC(=O)NC1c1cc(Br)ccc1OCC#N (stereo not given), the activity change, negative = inhibition is reported as “inactive”.
CCC(C)NC(=O)C1CCC(=O)N1Cc1ccc(C)cc1 (stereo not given) was tested, and the activity change, negative = inhibition was “inactive”.
With Cc1ccc(NS(=O)(=O)c2ccc3c(c2)CC(=O)N3)cc1Cl the activity change, negative = inhibition was “inactive”.
With CC(=O)N[C@@H](C)C(=O)N1CCC(n2nccc2NC(=O)CCCc2ccccc2)CC1 the activity change, negative = inhibition was “inactive”.
With CCC(C)c1ccc(NC(=S)NCc2ccccn2)cc1 (stereo not given) the activity change, negative = inhibition was “inactive”.
With COc1ccc(Nc2ncc(C(=O)N3CCN(c4ccccc4OC)CC3)c3ccccc23)cc1 the activity change, negative = inhibition was “inactive”.
In the case of COC(=O)c1ccccc1Oc1c(F)c(F)nc(N2CCOCC2)c1F, the activity change, negative = inhibition is reported as “inactive”.
With COc1ccccc1-n1c(C)nc2cc(C(=O)NCc3ccc4c(c3)OCO4)ccc21 the activity change, negative = inhibition was “inactive”.
For O=C(NNS(=O)(=O)c1ccc(F)cc1)c1cnccn1, the activity change, negative = inhibition was “inactive”.
CO[C@H]1[C@@H]2C=CO[C@@H](O[C@H]3O[C@@H](CO)[C@H](O)[C@@H](O)[C@@H]3O)[C@@H]2[C@@]2(CO)O[C@@H]12 was tested, and the activity change, negative = inhibition was “inactive”.
CC1O[C@H](OC2C(COC3OC(CO)C(O)[C@H](O)C3O)OC(OC3CC[C@]4(C)C(CC[C@@]5(C)[C@@H]4C=C[C@]46OC[C@@]7(CCC(C)(C)C[C@H]74)C(O)C[C@@]56C)C3(C)C)C(O)C2O)C(O)C(O)C1O (stereo not given in full) was tested, and the activity change, negative = inhibition was “inactive”.
C[C@@]12C(=O)N(c3cccc(Br)c3)C(=O)N1[C@H](c1ccc(Cl)cc1)[C@@H]1C(=O)N(C3CCCCC3)C(=O)[C@@H]12 was tested, and the activity change, negative = inhibition was “inactive”.

Source: PubChem BioAssay AID463254 (National Center for Advancing Translational Sciences (NCATS), 2010)
Potency is the fitted concentration of half-maximal effect.
